Measurements as given in the supplement of paper PMC11741263, “Chemoproteomic Profiling of C. albicans for Characterization of Anti-fungal Kinase Inhibitors” (bioRxiv, 2025).

Compound: Cc1[nH]nc2ccc(-c3cc(OC[C@@H](N)Cc4ccccc4)cnc3-c3ccoc3)cc12
Assay: MIB bead binding, log2 fold change vs DMSO (log2 ratio); higher = less competition (weaker engagement)

UniProt Q9BVS4, sequence (Q9BVS4 whole entry, looked up): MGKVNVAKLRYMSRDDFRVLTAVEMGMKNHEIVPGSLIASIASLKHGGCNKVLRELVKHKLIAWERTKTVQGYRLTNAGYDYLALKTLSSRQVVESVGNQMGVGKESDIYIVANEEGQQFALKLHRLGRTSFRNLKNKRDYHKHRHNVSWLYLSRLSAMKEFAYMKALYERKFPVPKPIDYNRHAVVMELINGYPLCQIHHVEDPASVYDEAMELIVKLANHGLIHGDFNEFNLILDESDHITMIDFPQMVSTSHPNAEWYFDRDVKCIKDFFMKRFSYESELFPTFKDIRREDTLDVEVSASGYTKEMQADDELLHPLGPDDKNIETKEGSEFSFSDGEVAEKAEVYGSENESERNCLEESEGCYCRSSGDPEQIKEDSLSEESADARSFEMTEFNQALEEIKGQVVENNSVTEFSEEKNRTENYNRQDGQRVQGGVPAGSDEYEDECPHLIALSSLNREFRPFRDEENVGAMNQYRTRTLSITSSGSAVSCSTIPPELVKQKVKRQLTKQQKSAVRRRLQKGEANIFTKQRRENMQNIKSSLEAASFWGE
UniProt O75460, sequence (O75460 whole entry, looked up): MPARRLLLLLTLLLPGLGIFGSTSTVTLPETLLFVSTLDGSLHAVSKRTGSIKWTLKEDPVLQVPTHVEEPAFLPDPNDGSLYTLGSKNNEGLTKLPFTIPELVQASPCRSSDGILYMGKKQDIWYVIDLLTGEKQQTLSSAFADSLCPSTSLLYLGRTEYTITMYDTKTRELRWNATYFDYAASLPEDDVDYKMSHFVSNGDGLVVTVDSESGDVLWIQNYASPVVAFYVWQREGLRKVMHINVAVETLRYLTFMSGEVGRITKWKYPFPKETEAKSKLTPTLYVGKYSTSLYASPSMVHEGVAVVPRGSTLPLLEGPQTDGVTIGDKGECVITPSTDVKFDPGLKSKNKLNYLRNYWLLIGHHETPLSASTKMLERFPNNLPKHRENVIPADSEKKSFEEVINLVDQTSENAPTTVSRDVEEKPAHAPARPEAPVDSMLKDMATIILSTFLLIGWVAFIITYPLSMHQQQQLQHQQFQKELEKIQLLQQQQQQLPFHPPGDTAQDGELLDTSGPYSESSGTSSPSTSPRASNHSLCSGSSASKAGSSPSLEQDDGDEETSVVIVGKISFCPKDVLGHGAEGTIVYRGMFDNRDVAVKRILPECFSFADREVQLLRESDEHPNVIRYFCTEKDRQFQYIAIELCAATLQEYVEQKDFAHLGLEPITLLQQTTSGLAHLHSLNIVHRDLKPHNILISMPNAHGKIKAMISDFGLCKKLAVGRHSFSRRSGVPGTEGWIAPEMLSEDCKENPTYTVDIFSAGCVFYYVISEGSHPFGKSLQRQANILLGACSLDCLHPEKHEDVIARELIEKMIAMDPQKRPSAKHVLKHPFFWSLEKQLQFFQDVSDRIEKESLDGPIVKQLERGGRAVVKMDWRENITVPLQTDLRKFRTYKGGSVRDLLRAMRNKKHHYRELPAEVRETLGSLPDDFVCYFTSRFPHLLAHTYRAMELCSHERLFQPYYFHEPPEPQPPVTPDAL
UniProt Q92207, sequence (Q92207 whole entry): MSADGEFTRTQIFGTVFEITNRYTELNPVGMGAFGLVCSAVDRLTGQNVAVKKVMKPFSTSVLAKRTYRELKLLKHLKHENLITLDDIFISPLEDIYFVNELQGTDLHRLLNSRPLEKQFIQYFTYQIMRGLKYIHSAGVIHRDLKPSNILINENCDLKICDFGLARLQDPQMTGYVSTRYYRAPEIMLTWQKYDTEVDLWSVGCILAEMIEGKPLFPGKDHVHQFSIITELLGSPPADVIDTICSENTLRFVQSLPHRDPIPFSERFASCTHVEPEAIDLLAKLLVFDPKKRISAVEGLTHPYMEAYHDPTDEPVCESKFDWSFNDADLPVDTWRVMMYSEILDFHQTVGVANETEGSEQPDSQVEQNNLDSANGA
UniProt Q59W62, sequence (Q59W62 whole entry): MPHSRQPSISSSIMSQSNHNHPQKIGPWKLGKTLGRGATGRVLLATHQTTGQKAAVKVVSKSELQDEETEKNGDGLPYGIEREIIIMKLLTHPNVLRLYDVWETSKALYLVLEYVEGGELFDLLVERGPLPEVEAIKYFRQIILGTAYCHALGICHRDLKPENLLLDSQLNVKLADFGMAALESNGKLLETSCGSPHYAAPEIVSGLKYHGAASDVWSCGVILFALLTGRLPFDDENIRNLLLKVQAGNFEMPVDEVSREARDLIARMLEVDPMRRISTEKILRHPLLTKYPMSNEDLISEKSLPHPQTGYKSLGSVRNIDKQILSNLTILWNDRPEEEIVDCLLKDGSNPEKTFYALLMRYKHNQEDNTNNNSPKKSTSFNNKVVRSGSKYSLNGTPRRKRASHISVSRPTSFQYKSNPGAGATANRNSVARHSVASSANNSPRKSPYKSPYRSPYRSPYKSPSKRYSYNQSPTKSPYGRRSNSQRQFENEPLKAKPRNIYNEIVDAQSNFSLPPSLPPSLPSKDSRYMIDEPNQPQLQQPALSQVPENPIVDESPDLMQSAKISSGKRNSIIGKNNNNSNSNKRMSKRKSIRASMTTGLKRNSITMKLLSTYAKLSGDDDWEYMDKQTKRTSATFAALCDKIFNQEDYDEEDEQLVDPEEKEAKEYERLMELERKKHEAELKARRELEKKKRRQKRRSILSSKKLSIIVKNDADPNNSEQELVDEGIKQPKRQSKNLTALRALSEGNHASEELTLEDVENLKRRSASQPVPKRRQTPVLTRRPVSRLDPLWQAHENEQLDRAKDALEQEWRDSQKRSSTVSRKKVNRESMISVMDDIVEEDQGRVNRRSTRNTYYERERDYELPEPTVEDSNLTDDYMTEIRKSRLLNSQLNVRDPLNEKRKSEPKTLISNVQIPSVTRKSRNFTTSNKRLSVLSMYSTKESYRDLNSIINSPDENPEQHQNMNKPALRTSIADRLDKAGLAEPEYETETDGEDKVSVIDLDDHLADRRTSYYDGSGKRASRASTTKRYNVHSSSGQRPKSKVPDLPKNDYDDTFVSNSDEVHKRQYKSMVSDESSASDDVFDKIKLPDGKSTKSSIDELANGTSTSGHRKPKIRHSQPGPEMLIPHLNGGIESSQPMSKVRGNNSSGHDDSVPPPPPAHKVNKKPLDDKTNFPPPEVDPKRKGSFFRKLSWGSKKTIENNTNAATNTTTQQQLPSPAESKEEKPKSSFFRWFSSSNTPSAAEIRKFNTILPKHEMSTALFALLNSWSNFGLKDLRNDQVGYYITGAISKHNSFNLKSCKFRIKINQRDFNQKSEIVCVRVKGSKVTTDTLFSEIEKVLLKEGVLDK
UniProt Q5AP53, sequence (Q5AP53 whole entry): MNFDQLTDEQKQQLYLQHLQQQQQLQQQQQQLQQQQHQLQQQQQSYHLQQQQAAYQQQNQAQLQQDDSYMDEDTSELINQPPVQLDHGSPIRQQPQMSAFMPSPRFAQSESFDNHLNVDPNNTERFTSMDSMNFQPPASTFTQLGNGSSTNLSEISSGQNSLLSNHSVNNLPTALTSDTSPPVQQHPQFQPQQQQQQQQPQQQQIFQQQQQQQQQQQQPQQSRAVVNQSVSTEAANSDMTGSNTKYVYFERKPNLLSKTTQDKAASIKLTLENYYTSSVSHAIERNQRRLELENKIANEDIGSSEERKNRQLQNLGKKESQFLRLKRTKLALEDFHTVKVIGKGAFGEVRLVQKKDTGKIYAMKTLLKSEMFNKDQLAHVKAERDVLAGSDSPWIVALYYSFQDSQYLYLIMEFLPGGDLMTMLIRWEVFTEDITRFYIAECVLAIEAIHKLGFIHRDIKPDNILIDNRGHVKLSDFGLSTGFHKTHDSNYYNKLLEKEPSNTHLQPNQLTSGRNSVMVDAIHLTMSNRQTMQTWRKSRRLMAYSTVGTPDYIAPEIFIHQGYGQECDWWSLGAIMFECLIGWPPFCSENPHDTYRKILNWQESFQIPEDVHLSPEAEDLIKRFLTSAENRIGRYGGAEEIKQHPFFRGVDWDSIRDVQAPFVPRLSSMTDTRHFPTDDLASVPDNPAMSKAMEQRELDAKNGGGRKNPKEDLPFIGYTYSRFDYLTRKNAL
UniProt Q9UW13, sequence (Q9UW13 whole entry): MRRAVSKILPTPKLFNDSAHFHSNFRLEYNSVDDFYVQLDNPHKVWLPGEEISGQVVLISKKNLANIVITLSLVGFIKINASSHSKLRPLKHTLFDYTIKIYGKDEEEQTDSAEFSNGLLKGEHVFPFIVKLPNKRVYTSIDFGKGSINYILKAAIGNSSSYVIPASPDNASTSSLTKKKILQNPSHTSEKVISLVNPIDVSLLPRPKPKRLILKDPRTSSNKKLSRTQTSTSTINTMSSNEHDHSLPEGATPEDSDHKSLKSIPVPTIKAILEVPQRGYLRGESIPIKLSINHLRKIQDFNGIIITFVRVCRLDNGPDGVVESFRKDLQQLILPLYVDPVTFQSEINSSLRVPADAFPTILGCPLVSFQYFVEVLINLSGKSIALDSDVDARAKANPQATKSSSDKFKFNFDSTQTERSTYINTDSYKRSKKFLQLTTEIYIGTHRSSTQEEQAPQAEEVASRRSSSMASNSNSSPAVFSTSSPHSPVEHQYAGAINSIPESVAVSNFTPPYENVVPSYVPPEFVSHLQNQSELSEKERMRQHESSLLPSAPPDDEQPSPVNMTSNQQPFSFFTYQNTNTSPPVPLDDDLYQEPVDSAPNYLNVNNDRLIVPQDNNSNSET
UniProt P43063, sequence (P43063 whole entry): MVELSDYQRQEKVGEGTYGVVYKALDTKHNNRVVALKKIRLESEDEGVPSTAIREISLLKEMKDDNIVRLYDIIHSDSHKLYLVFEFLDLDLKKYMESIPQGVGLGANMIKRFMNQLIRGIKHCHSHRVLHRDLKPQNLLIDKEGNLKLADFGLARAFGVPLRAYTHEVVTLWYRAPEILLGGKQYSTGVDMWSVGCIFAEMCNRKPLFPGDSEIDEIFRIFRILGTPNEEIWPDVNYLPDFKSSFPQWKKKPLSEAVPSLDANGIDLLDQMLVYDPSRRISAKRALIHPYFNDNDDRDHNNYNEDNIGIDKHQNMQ

Target | MIB bead binding (log2) (0.1 µM) | MIB bead binding (log2) (1 µM) | MIB bead binding (log2) (10 µM)
YCK2 | -0.488 | -1.75 | -3.65
RIM11 | -0.208 | -0.891 | -3.89
KSP1 | 0.0498 | -0.354 | -0.384
orf19.4575 | -0.428 | -0.272 | -2.61
orf19.6492 | -0.282 | -0.0346 | -3.3
CDC28 (UniProt P43063) | 0.12 | 0.127 | -0.931
RIM8 (UniProt Q9UW13) | -0.206 | -0.122 | -2.22
HOG1 (UniProt Q92207) | 0.146 | 0.244 | -0.916
SSK2 | -0.564 | -0.847 | -2.24
SAK1 | 0.0968 | -0.223 | -0.482
Yck22 | -0.049 | -0.35 | -2.01
HRK1 | -0.0934 | 0.0301 | -0.517
HST7 | 0.106 | -0.0777 | -1.68
RTK1 | 0.0613 | 0.118 | -1.04
HRR25 | -0.165 | -0.114 | -1.89
NPR1 (UniProt P16066) | 0.0428 | -0.0888 | -0.75
ENV7 | -0.351 | 0.16 | -1.89
IRE1 (UniProt O75460) | -0.11 | 0.0485 | -0.0877
POM1 | -0.418 | -0.345 | -2.53
RCK2 | -0.0134 | -0.109 | -0.886
CBK1 (UniProt Q5AP53) | 0.0978 | -0.0808 | -0.759
CEK1 | -0.256 | -0.317 | -1.74
SHA3 | -0.155 | -0.569 | -1.8
RIO2 (UniProt Q9BVS4) | -0.284 | -0.263 | -1.23
GIN4 (UniProt Q59W62) | -0.016 | -0.162 | -0.625
CKA2 | 0.0997 | 0.026 | -1.17
TOR1 | -0.226 | 0.207 | -1.59
FPK1 | 0.0443 | -0.0445 | -0.41
